One experiment addresses Albumin (Bos taurus) (UniProt P02769). Briefly: bovine serum albumin binders on microarray, profiling panel, artefact control for SMM control protein annotation, biochemical, small-molecule microarray, Alexa647 label, 635/667 nm fluorescence (AID 1118).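 Also: score merges 667 nm emission intensity and signal-to-noise per printed compound spot.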 As to conditions: BSA-A647 binding, fluorescence 635 nm, higher = more signal.
Experiment [1] is described as follows: small-molecule microarray binders of probe aXIP, primary screen, biochemical, NeuroSMM set, 635/667 nm fluorescence (AID 1119).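 Also: probe is the protein aXip251-270 applied at 1 µg/mL to compound-printed slides; binding of probe to printed compounds measured as 667 nm fluorescence plus signal to noise.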 As to conditions: higher = more signal, called active from +8 up or from −8 down.
The nature of experiment [2]: small-molecule binders of probe aNOTCH3, primary screen, biochemical, small-molecule microarray, 635/667 nm fluorescence (AID 1120).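 Also: probe is a biotin-tagged antibody raised against NOTCH3 rather than NOTCH3 protein; score merges spot fluorescence near 667 nm with spot signal to noise.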 As to conditions: higher = more signal.
A short description of experiment [3]: small-molecule binders of probe aNOTCH2, primary screen, biochemical, small-molecule microarray, 635/667 nm fluorescence (AID 1121).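 Also: score merges feature fluorescence read at 667 nm with its signal to noise.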 Particulars: higher = more signal.
Experiment [4] deals with Carbonic anhydrase 2 (Homo sapiens) (UniProt P00918). Put plainly: CAII small-molecule binders, profiling panel, biochemical, small-molecule microarray, Alexa647-labelled CAII (AID 1122). Particulars: CAII-A647 binding fluorescence, higher = more signal.
A short description of experiment [5]: COS7 lysate on small-molecule microarray, probe aHis, 635 nm (AID 1123).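 Also: z-score combines 667nm fluorescence intensity with signal-to-noise per printed compound spot.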 As to conditions: COS7 cell lysate, fluorescence, higher = more signal.
Experiment [6] is described as follows: compound binding in COS7 lysate, probe aLAP1, primary screen, cell lysate, small-molecule microarray (AID 1124).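 Also: lysate comes from COS7 cells expressing LAP1 and is applied at 0.3 µg/mL; score merges spot fluorescence near 667 nm with signal-to-noise over triplicate slides.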 Particulars: probe aLAP1, fluorescence, higher = more signal.
Another experiment deals with Sam68 (KHDRBS1). Put plainly: Sam68 small-molecule binders, primary screen, biochemical, small-molecule microarray, 635 nm fluorescence (AID 1125).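 Also: score merges 667 nm channel intensity with signal to noise over triplicate slides.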 As to conditions: small-molecule microarray binding, higher = more signal.
Experiment [7] relates to Chordin-like protein 2 (CHRDL2). Briefly: CHRDL2 small-molecule binders, primary screen, biochemical, small-molecule microarray, 635 nm fluorescence (AID 1126).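 Also: printed compound slides probed with Chrdl2 protein at 4 µg/mL for 1 h at 4 C; score merges 667 nm emission intensity with signal to noise over three replicate slides.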 Particulars: small-molecule microarray binding, fluorescence 635 nm; higher = more signal.
Experiment [8] addresses Concanavalin-A (Canavalia ensiformis) (UniProt P02866). Briefly: ConA small-molecule binders, primary screen, artefact control for SMM control protein annotation, biochemical, small-molecule microarray, Alexa647 label, 635 nm (AID 1127).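 Also: z combines 667 nm emission intensity with signal-to-noise across three replicate slides.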 Particulars: ConA-A647 binding fluorescence, higher = more signal.
Experiment [9] can be described thus: anti-His antibody binders, primary screen, artefact control for SMM control protein annotation, biochemical, small-molecule microarray, 635 nm fluorescence (AID 1128).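 Also: score merges feature fluorescence with signal-to-noise for each printed compound spot.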 As to conditions: anti-His Alexa647 antibody binding, higher = more signal.
The subject of experiment [10] is Human papillomavirus type 1a E7 protein (residues 1-88). Put plainly: HPV1a E7 small-molecule binders, primary screen, biochemical, small-molecule microarray, residues 1-88, 635 nm (AID 1129). As to conditions: small-molecule microarray binding, fluorescence 635 nm; higher = more signal.
Experiment [11] has as its target Focal adhesion kinase 1 (Homo sapiens) (UniProt Q05397). Briefly: small-molecule microarray binders of FAK, primary screen, biochemical, 635/667 nm fluorescence, BSA, DTT (AID 1130).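 Also: composite of spot emission at 667 nm and signal to noise over triplicate slides.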 As to conditions: PTK2 binding, 635 nm fluorescence, higher = more signal.
The test system of experiment [12] is Fibrinogen (Alexa647-labelled). Briefly: fibrinogen binders on compound microarrays, profiling panel, artefact control for SMM control-protein annotation, biochemical, small-molecule microarray, 635/667 nm fluorescence (AID 1131).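 Also: z-score merges 667 nm fluorescence with per-spot signal-to-noise over triplicate slides.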 Particulars: fibrinogen-A647 binding fluorescence, higher = more signal.
The target in experiment [13] is Follistatin (Homo sapiens) (UniProt P19883). Briefly: follistatin binders on small-molecule microarrays, primary screen, biochemical, small-molecule microarray, 635/667 nm fluorescence (AID 1132). As to conditions: FST binding, 635 nm fluorescence, higher = more signal.
Chain of Follistatin (Homo sapiens) (P19883 whole entry, looked up): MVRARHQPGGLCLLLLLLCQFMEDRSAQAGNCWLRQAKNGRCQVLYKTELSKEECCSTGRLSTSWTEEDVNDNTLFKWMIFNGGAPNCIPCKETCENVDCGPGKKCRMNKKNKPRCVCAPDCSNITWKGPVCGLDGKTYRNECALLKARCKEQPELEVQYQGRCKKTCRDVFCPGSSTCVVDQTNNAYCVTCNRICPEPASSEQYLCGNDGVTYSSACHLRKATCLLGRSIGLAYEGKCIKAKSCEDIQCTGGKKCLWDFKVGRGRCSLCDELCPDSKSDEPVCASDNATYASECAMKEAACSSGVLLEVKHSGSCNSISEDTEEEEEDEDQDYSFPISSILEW
The target of experiment [14] is Fibroblast growth factor 2 (Homo sapiens) (UniProt P09038). Put plainly: FGF2 binders on small-molecule microarrays, primary screen, biochemical, small-molecule microarray, 635/667 nm fluorescence (AID 1133). As to conditions: small-molecule microarray binding, FGF2, fluorescence 635/667; higher = more signal.
Chain of Fibroblast growth factor 2 (Homo sapiens) (P09038 whole entry, looked up): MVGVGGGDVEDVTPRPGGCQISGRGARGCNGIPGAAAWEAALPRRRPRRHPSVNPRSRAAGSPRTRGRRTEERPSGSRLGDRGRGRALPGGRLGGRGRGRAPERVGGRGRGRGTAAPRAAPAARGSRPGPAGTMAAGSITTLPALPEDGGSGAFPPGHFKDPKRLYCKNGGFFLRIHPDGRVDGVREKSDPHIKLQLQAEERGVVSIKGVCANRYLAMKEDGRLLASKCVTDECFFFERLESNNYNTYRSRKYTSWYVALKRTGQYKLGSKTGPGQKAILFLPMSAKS
Experiment [15] in a line: mitochondrial membrane potential change in A549 cells, profiling panel, cell-based, JC-1 fluorescence, basal, 24 h, 100 nL (AID 1138).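 Also: A549 lung adenocarcinoma cells under basal conditions with no added stimulus; test concentration not given here.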 As to conditions: higher = more signal.
A further experiment has as its system Lefty1. Put plainly: Lefty1 binders on small-molecule microarrays, primary screen, biochemical, small-molecule microarray, 635/667 nm fluorescence (AID 1139). Particulars: small-molecule microarray binding, fluorescence 635/667; higher = more signal.
Experiment [16] deals with wheat germ agglutinin (Triticum aestivum), Alexa647-labelled. Briefly: wheat germ agglutinin binders on compound microarrays, profiling panel, artefact control for SMM control-protein annotation, biochemical, small-molecule microarray, 635/667 nm fluorescence (AID 1140).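 Also: score merges 667 nm feature emission with signal to noise over triplicate slides.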 Particulars: WGA-A647 binding, 635 nm fluorescence, higher = more signal.
The target in experiment [17] is Luciferin 4-monooxygenase (Photinus pyralis) (UniProt P08659). Put plainly: firefly luciferase enzyme inhibitors, primary screen, biochemical, luminescence, purified enzyme, 2006 set (AID 1141).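 Also: cell-free assay with purified firefly luciferase at 100 ng per well in PBS; test concentration not given here.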 As to conditions: SteadyGlo luminescence, 30 min, higher = more signal, called active from +8 up or from −8 down.
Chain of Luciferin 4-monooxygenase (Photinus pyralis) (P08659 whole entry, looked up): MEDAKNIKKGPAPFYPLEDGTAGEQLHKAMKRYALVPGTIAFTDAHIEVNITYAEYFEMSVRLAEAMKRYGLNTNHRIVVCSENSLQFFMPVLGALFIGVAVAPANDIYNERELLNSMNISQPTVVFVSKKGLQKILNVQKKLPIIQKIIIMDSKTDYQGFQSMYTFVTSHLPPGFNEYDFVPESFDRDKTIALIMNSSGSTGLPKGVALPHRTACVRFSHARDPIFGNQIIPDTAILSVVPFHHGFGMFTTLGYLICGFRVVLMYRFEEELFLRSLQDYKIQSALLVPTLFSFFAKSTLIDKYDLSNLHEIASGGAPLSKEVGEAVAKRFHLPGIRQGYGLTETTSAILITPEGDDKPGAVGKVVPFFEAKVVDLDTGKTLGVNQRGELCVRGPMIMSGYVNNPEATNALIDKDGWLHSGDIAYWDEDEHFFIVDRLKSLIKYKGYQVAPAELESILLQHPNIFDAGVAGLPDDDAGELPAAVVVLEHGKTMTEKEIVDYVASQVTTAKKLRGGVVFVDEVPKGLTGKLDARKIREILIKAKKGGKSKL

Calls of active or inactive are those of the source.

Chain of Focal adhesion kinase 1 (Homo sapiens) (Q05397 whole entry, looked up): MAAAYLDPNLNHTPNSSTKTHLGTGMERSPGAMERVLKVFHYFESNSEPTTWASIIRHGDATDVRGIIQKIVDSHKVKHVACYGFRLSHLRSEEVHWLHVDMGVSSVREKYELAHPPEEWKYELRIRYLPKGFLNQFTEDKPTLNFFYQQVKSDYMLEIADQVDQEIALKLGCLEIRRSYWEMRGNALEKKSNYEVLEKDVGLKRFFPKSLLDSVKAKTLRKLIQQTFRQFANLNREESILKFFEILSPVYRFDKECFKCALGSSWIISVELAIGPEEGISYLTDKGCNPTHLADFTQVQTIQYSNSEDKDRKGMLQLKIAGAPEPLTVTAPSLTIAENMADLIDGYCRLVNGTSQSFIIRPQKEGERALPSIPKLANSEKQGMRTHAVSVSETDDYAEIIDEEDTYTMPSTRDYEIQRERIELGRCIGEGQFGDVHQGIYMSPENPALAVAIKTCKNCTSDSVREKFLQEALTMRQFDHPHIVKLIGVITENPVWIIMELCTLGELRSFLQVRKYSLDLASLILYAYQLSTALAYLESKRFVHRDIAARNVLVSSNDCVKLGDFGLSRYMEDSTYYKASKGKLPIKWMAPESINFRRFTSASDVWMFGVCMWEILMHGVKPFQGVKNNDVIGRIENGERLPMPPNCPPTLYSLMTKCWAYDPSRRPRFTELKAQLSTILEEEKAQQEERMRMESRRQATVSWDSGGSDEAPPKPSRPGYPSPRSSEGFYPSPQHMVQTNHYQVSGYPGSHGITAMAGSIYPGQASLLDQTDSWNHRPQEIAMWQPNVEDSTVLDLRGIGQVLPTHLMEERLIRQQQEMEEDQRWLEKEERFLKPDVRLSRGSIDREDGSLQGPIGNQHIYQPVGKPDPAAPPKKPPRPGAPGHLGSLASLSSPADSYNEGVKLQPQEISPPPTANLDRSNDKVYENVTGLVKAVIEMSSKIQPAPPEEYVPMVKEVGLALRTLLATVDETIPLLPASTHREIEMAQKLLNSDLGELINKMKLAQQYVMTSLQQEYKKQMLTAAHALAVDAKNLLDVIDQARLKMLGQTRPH
Chain of Concanavalin-A (Canavalia ensiformis) (P02866 whole entry, looked up): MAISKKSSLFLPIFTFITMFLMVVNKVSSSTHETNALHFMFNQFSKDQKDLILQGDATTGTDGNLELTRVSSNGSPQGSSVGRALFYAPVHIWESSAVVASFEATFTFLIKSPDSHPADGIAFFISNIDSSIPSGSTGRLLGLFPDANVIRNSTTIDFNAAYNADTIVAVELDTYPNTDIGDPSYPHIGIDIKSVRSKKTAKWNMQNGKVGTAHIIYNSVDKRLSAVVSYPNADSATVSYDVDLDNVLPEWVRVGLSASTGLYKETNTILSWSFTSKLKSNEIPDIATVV
Chain of Albumin (Bos taurus) (P02769 whole entry, looked up): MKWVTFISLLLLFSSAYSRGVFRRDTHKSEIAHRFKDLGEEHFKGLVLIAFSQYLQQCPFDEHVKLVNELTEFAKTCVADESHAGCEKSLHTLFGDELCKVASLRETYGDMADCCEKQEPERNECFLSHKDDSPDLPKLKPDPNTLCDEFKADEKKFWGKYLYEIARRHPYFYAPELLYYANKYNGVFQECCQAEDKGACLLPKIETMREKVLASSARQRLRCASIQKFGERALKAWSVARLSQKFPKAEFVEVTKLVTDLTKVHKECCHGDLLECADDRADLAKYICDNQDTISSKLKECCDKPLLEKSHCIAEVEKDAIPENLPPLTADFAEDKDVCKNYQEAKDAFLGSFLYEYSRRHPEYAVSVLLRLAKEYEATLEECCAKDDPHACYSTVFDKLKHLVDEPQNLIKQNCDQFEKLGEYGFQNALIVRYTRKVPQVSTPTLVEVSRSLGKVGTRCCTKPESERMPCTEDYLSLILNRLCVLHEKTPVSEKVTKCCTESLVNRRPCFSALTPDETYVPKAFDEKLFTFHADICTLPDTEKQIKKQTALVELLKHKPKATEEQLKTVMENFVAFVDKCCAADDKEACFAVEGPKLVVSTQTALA

In the case of `C=CCC(OC(C)=O)[C@@H]1[C@@H](N(Cc2cccc3ccccc23)C(=O)Cc2ccc(OC)cc2)c2cc(OCCCO)ccc2N1C(=O)c1ccc2ccccc2n1` (stereo not given in full), the composite z-score with Albumin (Bos taurus) was 0.249; in experiment [2] it was 0.0224; in experiment [3], -0.0515; in experiment [4], 0.189; in [5] it was 0.979; in experiment [6], 0.449. For the same compound, the composite z-score was 0.404 in the experiment on Sam68 (KHDRBS1); 0.173 in experiment [7]; -0.212 in experiment [8]; -0.115 in experiment [9]; -0.0569 in experiment [10]; 0.833 in experiment [11]. Also, the composite z-score in experiment [12] was 0.733; in experiment [13], 0.822; in [14], 0.0677; in the experiment with Lefty1, -0.0766; in experiment [16], 0.174. Further, the composite Z-score in experiment [1] was 0.397 (inactive). The z-score in [15] is 0.343; in experiment [17], 0.565 (inactive).

With `COCCCNC(=O)[C@]1(CCS(=O)(=O)c2ccccc2)N=C(c2ccc(OCCCO)cc2)O[C@@H]1c1ccccc1CN=[N+]=[N-]`, the composite z-score with Albumin (Bos taurus) came to 1.05; in [2], 0.271; in [3] it was 0.228; in [4] it was 0.735; in [5], 2.79; in experiment [6] it was 0.295. Moreover, the composite z-score with Sam68 (KHDRBS1) is 1.3; in [7], -0.79; in experiment [8], 1.24; in experiment [9], 3.31; in [10], 1.25; in experiment [11] it was 1.44. Besides, the composite z-score in experiment [12] worked out at 0.986; in experiment [13] it was 1.32; in [14] it was 0.803; in the experiment with Lefty1, 0.144; in experiment [16] it was 1.45. In addition, in experiment [1], the composite Z-score was 0.0933 (inactive). The z-score in [15] is 0.705; in [17], -0.842 (inactive).

With `COCCOC(=O)N1C(=O)[C@@]2(c3cc(C#Cc4ccc(OC)cc4)ccc31)[C@H](C(=O)Nc1nc3ccccc3s1)[C@H]1C(=O)O[C@H](c3ccccc3)[C@H](c3ccccc3)N1[C@@H]2c1ccc(OCCO)cc1`, the composite z-score was -0.0497 with Albumin (Bos taurus); 0.0493 in experiment [2]; -0.0539 in experiment [3]; 0.458 in experiment [4]; 0.757 in experiment [5]; -0.38 in experiment [6]. Also, the composite z-score in the experiment on Sam68 (KHDRBS1) amounted to 1.31; in experiment [7], 0.68; in experiment [8], 1.16; in experiment [9], 1.14; in experiment [10], 1.12; in experiment [11], 0.168. The composite z-score in experiment [12] was determined as 0.809; in [13] it was 1.17; in experiment [14], 1.28; with Lefty1, 0.87; in experiment [16], 0.494. Moreover, the composite Z-score in experiment [1] is 0.308 (inactive). The z-score in [15] was -2.19; in experiment [17], -3.71 (inactive).

As for `CCCC[C@@H](O)C1=C(COc2ccccc2)C[C@H]2C(=O)N(C)C(=O)[C@H]2[C@H]1CO`, the composite z-score with Albumin (Bos taurus) is -0.261; in experiment [2], -0.201; in experiment [3], -0.173; in experiment [4], -0.482; in experiment [5] it was -0.61; in experiment [6], -0.357. In addition, the composite z-score with Sam68 (KHDRBS1) was -0.501; in experiment [7], 0.103; in experiment [8] it was -0.425; in experiment [9], 0.0713; in experiment [10] it was -0.231; in [11], 0.713. Moreover, the composite z-score in experiment [12] was -0.247; in experiment [13] it was 0.129; in [14], -0.16; with Lefty1, 0.0695; in experiment [16], -0.488. Besides, the composite Z-score in experiment [1] is -0.191 (inactive). Also, the z-score is 0.708 in [15] and -0.475 (inactive) in experiment [17].

`COc1cc2c(cc1O)C(C)N(Cc1ccc([N+](=O)[O-])o1)CC2` (stereo not given): the composite z-score with Albumin (Bos taurus) amounted to 0.831; in experiment [2], 0.348; in experiment [3], 0.0746; in [4] it was 0.512; in [5], 0.68; in experiment [6], 1.57. For the same compound, the composite z-score in the experiment on Sam68 (KHDRBS1) is 1.33; in [7] it was -0.622; in [8] it was 1.17; in [9], 1.63; in experiment [10], 1.1; in [11], 0.243. Moreover, the composite z-score in experiment [12] came to 0.824; in [13] it was 0.542; in experiment [14], 0.18; in the experiment with Lefty1 it was 0.18; in experiment [16] it was 0.918. Moreover, the composite Z-score in [1] was 0.0948 (inactive). Moreover, the z-score in experiment [15] was 0.275; in experiment [17], -0.0107 (inactive).

As to `O=C1C[C@@](C(=O)NCCN2CCOCC2)(c2ccc([N+](=O)[O-])cc2)[C@@H](c2ccc(CO)cc2I)N1C1CCCCC1`, the composite z-score is 0.614 in the experiment with Albumin (Bos taurus); -0.095 in [2]; -0.14 in experiment [3]; 0.659 in [4]; 1.74 in [5]; 1.07 in [6]. The composite z-score in the experiment on Sam68 (KHDRBS1) came out at 0.761; in [7] it was 0.473; in experiment [8] it was 0.416; in [9] it was 1.27; in experiment [10], 1.24; in [11], 0.211. Moreover, the composite z-score was -0.415 in [12]; 1.15 in experiment [13]; 0.94 in [14]; 0.992 with Lefty1; 0.308 in experiment [16]. Moreover, the composite Z-score in [1] is 0.142 (inactive). For the same compound, the z-score in experiment [15] is 1.8; in experiment [17] it was 1.35 (inactive).

The values above are taken from PubChem BioAssay.
